Experiments:
Assay in all cases: DAPPL (digital affinity profiling via proximity ligation, sequencing); 10 mM Tris-HCl pH 7.5, 50 mM NaCl, 1 mM DTT, 4% glycerol, room temperature, 30 min; GST-TFs on glutathione beads, 16-mer random dsDNA library, 0.1% formaldehyde crosslink after washing; high values mean tight binding
[1] = target: T1, FLI1 (Homo sapiens, UniProt Q01543 1-452); details: protein: recombinant; tags: N-terminal GST; dsDNA, one strand shown
T1 sequence: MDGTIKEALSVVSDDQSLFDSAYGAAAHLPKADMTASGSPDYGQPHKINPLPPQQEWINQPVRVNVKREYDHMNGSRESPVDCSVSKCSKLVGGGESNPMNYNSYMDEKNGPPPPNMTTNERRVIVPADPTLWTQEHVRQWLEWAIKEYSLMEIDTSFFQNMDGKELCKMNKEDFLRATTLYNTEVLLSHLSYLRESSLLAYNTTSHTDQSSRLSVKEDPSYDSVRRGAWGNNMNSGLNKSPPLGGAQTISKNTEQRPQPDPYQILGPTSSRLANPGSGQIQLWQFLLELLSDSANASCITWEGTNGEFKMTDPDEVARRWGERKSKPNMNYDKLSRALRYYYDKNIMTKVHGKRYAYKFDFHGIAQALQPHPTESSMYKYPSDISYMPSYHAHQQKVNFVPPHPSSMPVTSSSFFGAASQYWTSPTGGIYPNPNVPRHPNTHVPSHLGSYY
Outline: (§1)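 Binding signal is defined as a hexamer's read frequency for one factor over its frequency for the tag-only sample. To obtain reads, GST-fused human transcription factors were expressed in yeast, captured on glutathione beads, barcoded with DNA and pooled with that sample. Pools met 200 nmole of a 16-mer random double-stranded DNA library in Tris/NaCl/DTT/glycerol buffer for 30 min at room temperature before washing, 0.1% formaldehyde crosslinking, proximity ligation (BsaI/T4 ligase, 1 h, 37 °C), PCR and Illumina NextSeq500 sequencing.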

[2] = target: SPI1 (Homo sapiens, UniProt P17947 1-270); details: protein: recombinant; tags: N-terminal GST; dsDNA, one strand shown
Outline: as §1

[3] = target: T2, ELK4 (Homo sapiens, UniProt P28324-2 1-405); details: protein: recombinant; tags: N-terminal GST; dsDNA, one strand shown
T2 sequence: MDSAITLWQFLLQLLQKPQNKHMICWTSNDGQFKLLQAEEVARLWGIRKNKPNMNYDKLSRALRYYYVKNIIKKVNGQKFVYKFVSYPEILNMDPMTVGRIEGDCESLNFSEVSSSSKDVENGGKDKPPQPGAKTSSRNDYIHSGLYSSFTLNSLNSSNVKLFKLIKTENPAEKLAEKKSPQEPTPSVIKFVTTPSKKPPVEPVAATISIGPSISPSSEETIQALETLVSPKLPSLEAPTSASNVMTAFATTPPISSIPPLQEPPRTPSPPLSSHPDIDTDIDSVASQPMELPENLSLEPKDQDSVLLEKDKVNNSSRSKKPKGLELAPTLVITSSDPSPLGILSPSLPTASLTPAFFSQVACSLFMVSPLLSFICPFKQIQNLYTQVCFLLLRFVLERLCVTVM
Outline: as §1

[4] = target: T3, ETV2 (Homo sapiens, UniProt O00321 1-342); details: protein: recombinant; tags: N-terminal GST; dsDNA, one strand shown
T3 sequence: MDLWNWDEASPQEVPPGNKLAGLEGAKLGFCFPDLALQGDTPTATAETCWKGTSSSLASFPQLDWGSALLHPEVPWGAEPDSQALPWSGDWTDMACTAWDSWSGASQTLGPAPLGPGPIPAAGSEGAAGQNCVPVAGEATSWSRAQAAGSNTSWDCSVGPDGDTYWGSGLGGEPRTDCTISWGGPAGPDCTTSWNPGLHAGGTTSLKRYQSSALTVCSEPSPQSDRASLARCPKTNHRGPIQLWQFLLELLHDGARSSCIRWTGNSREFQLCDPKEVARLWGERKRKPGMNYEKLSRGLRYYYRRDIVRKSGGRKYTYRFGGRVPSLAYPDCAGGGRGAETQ
Outline: as §1

[5] = target: T4, ETV3 (Homo sapiens, UniProt P41162-2 1-143); details: protein: recombinant; tags: N-terminal GST; dsDNA, one strand shown
T4 sequence: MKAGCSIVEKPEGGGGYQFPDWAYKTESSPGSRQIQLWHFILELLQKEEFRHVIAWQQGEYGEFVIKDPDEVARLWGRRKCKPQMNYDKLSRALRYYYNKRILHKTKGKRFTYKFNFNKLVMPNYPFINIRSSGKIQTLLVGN
Outline: as §1

[6] = target: ETV6 (Homo sapiens, UniProt P41212 1-452); details: protein: recombinant; tags: N-terminal GST; dsDNA, one strand shown
Outline: as §1

[7] = target: T5, ELK1 (Homo sapiens, UniProt P19419 1-428); details: protein: recombinant; tags: N-terminal GST; dsDNA, one strand shown
T5 sequence: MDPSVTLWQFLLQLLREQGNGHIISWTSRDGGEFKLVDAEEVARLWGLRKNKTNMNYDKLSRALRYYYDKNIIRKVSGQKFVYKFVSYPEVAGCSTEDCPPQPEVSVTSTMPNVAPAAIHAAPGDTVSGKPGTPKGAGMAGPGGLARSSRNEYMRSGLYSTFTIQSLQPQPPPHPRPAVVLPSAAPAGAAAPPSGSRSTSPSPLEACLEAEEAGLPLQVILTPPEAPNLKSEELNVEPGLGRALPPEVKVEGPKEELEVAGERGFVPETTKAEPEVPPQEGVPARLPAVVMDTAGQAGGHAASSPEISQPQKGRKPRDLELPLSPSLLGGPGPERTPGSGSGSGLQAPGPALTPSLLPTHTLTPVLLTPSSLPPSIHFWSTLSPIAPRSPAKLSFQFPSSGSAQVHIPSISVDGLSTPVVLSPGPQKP
Outline: as §1

[8] = target: T6, GABPA (Homo sapiens, UniProt Q06546 1-454); details: protein: recombinant; tags: N-terminal GST; dsDNA, one strand shown
T6 sequence: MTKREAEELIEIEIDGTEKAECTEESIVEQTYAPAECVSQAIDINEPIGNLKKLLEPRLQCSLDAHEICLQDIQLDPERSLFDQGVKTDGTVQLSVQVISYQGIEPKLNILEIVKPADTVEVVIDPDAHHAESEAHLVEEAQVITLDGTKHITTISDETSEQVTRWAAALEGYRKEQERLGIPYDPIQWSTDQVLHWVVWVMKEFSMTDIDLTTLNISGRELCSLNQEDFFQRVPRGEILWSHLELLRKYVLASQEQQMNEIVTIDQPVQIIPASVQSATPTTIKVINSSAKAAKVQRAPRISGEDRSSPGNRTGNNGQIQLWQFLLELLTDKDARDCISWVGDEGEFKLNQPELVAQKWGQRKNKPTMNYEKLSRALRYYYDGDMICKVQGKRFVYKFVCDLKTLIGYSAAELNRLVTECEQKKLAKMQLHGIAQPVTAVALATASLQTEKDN
Outline: as §1

[9] = target: T7, ELF3 (Homo sapiens, UniProt P78545 1-371); details: protein: recombinant; tags: N-terminal GST; dsDNA, one strand shown
T7 sequence: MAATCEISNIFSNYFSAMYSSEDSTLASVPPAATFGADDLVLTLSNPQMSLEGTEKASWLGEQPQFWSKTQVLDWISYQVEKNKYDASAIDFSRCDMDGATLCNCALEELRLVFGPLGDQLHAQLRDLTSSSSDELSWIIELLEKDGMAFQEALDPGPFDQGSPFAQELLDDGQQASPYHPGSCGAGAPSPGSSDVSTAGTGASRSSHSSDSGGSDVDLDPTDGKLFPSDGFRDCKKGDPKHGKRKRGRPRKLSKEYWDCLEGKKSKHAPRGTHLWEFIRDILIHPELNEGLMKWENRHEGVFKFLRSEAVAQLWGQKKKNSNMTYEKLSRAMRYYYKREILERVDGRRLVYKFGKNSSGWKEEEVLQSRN
Outline: as §1

[10] = target: ELF1 (Homo sapiens, UniProt P32519 1-619); details: protein: recombinant; tags: N-terminal GST; dsDNA, one strand shown
Outline: as §1

[11] = target: T8, ETV7 (Homo sapiens, UniProt Q9Y603 1-341); details: protein: recombinant; tags: N-terminal GST; dsDNA, one strand shown
T8 sequence: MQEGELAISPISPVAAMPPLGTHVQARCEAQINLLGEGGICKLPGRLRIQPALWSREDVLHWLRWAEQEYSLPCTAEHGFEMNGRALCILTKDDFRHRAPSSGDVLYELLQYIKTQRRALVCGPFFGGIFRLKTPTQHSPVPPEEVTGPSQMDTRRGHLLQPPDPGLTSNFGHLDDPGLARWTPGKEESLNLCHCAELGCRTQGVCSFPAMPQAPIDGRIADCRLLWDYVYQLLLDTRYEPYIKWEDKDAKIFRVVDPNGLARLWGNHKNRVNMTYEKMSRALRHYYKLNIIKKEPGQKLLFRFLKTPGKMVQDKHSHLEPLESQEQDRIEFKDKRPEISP
Outline: as §1

[12] = target: HSF1 (Homo sapiens, UniProt Q00613 1-529); details: protein: recombinant; tags: N-terminal GST; chain copies: 3; dsDNA, one strand shown
Outline: as §1

Sequence of HSF1 (Q00613 whole entry): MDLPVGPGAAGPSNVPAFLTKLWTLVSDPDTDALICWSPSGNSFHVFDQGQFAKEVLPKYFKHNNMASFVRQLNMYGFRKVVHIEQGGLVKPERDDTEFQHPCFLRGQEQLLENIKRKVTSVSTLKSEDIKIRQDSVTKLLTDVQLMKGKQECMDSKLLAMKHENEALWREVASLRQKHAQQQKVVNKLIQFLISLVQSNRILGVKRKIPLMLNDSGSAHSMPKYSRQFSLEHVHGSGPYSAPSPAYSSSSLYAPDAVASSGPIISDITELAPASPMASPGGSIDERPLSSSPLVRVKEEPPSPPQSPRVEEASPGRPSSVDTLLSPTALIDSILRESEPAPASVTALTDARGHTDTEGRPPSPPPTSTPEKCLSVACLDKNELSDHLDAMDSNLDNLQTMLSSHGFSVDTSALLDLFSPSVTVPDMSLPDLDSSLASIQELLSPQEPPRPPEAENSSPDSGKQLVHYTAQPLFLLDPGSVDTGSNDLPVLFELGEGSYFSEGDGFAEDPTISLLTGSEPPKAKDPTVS
Sequence of ETV6 (P41212 whole entry): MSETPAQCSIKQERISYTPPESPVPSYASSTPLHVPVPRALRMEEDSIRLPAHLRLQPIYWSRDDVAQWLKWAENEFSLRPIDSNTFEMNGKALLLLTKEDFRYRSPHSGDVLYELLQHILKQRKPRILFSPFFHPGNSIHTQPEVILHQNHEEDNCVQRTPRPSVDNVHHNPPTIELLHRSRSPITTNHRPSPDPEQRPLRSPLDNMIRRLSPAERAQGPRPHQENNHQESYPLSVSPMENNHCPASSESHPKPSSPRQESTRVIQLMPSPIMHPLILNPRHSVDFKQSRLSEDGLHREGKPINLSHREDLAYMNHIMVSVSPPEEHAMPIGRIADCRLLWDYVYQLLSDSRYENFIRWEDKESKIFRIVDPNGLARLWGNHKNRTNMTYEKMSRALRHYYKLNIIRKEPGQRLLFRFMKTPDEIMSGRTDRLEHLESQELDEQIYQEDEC
Sequence of ELF1 (P32519 whole entry): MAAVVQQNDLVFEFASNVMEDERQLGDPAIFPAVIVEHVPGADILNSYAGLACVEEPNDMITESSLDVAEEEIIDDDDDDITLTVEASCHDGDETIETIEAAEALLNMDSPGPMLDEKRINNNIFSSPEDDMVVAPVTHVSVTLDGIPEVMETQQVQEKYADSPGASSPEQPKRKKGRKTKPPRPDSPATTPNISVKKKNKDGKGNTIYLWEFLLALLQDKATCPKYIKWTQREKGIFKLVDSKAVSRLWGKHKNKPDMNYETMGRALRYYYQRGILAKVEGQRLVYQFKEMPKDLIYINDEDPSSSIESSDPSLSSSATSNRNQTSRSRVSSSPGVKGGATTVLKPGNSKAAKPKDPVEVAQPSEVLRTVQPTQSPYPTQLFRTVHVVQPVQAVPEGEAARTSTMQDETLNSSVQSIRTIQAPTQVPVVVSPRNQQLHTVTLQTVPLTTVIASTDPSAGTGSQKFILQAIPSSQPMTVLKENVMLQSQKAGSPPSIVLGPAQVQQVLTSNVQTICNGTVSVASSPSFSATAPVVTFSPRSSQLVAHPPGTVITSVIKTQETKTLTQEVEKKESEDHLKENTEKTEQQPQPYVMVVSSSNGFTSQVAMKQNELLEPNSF

GTGCGC
binding signal [1]: 1.02 fold enrichment (6-mer frequency, TF over GST control) | binding signal [2]: 1.02 fold enrichment (6-mer frequency, TF over GST control) | binding signal [3]: 1.15 fold enrichment (6-mer frequency, TF over GST control) | binding signal [4]: 1.02 fold enrichment (6-mer frequency, TF over GST control) | binding signal [5]: 1.04 fold enrichment (6-mer frequency, TF over GST control) | binding signal [6]: 1.03 fold enrichment (6-mer frequency, TF over GST control)

GACCGC
binding signal [1]: 1.06 fold enrichment (6-mer frequency, TF over GST control) | binding signal [7]: 1.01 fold enrichment (6-mer frequency, TF over GST control) | binding signal [8]: 1.06 fold enrichment (6-mer frequency, TF over GST control) | binding signal [4]: 1.03 fold enrichment (6-mer frequency, TF over GST control) | binding signal [9]: 1.01 fold enrichment (6-mer frequency, TF over GST control)

GTCCAA
binding signal [1]: 1.03 fold enrichment (6-mer frequency, TF over GST control) | binding signal [10]: 1.03 fold enrichment (6-mer frequency, TF over GST control) | binding signal [11]: 1.01 fold enrichment (6-mer frequency, TF over GST control) | binding signal [5]: 1.04 fold enrichment (6-mer frequency, TF over GST control)

TCCGAG
binding signal [12]: 1.03 fold enrichment (6-mer frequency, TF over GST control)

CAGAAG
binding signal [12]: 1.32 fold enrichment (6-mer frequency, TF over GST control)
